# Source: PubChem BioAssay
# The list is not random: actives were taken first. Their share in the collection is about 2.6%.
# APOBEC3G inh: APOBEC3G (human) deaminase inhibition. AID 493012. Q9HC16. inhibition, % at 20 µM. 330,000 compounds, 0.28% hits. recombinant A3G, ssDNA deamination FAM/TAMRA fluorescence;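 active = inhibition of at least 40% at 20 µM, with no more than 30% in the related APOBEC3A deaminase screen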;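 also: plate controls were DMSO wells with A3G for no effect and wells lacking A3G enzyme for full effect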
# MLLE-PAM2 inh: inhibitors of microRNA-mediated deadenylation, human PABP1 MLLE binding | GST-MLLE / FITC-PAM2 fluorescence polarization | inhibition, % at 20 µM | 360,000 compounds, 0.36% hits; in the data active = inhibition above about 35%, passing the limit was not always enough;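 also: plate controls were DMSO wells with GST-MLLE for no effect and wells lacking GST-MLLE protein for full effect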
# APOBEC3A inh: inhibitors of human APOBEC3A DNA deaminase; P31941; recombinant A3A, FAM/TAMRA ssDNA deamination fluorescence; inhibition, % at 20 µM; 330,000 compounds, 0.41% hits; AID 493011;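 active = at least 40% inhibition at 20 µM here, with at most 30% in a related deaminase screen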;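 also: plate controls were A3A with DMSO for no effect and wells lacking A3A enzyme for full effect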
# Target sequence (P31941 whole entry, looked up): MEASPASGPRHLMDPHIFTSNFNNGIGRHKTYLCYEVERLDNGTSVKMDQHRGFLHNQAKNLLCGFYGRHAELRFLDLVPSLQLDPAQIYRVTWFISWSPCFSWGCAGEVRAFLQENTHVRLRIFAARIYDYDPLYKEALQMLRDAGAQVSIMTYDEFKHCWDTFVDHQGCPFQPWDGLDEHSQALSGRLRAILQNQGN
# PABP FP inh: PABP-poly(A) binding inhibition. P11940. PABP-poly(A) RNA binding, fluorescence polarization. calls only at 35 µM. 290,000 compounds, 1% hits. AID 2014;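 also: calls also rest on retests at 20 µM and on dose response follow-up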
# PHOSPHO1 block: inhibitors of human PHOSPHO1 phosphatase; Q8TCT1; inhibition, % at 13.3 µM; 290,000 compounds, 1.1% hits; recombinant PHOSPHO1, absorbance phosphatase assay; in the data active = inhibition above about 60%
# Target sequence (Q8TCT1 whole entry, looked up): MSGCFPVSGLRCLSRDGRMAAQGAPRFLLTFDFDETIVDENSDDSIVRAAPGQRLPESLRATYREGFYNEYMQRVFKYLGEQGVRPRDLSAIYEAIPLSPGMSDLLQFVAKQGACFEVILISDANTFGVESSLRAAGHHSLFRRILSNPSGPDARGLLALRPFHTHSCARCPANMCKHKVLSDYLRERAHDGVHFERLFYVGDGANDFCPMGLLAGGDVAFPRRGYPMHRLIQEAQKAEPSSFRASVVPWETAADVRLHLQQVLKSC
# eIF4H FP inh: inhibitors of RNA binding by human eIF4H; Q15056; eIF4H fluorescence polarization binding assay; inhibition, % at 35 µM; 290,000 compounds, 0.94% hits;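 also: calls also rest on retests at 20 µM and on dose response follow-up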
# The depositor's hits bear a star; i = inactive; u = inconclusive; x = no result shown; + = active, no number. Unless noted, no rule for the calls is given here.
SMILES,APOBEC3G inh,MLLE-PAM2 inh,APOBEC3A inh,PABP FP inh,PHOSPHO1 block,eIF4H FP inh
COC(=O)c1ccccc1NC(=O)COC(=O)/C=C/c1ccco1,7,-20,26,i,21,53*
NC(=O)c1cc2cc(Br)ccc2o/c1=N/NC(=O)c1cccc(F)c1,-3,5,-2,i,15,-9
COC(=O)c1sc(=S)n(-c2cc(F)ccc2F)c1N,39,40*,8,i,-18,-10
COc1ccc(C2C(C#N)=C(N)OC3=C2C(=O)CC(C)(C)C3)c([N+](=O)[O-])c1OC (centres undefined),-4,45*,1,i,-79,-8
COCCNC(=O)c1[nH]c(C(F)(F)F)nc1-c1ccccc1,x,12,x,x,x,x
CCOC(=O)C1=C(C)NC(C)=C(C(=O)OCC)C1c1ccc(O)cc1,-5,-4,-3,+,-44,7.4*
COc1ccccc1NC(=O)CCN1CC(C)OC(C)C1 (centres undefined),-12,2,-5,+,-32,93
Clc1ccc(-c2cn3cccnc3n2)cc1,-3,-3,-1,i,2,2
Cc1cc(C(=O)CSc2nc3ccccc3[nH]2)c(C)n1C,-5,-54,0,i,51,7
CC(=O)c1ccc2c(c1)N(Cc1ccccc1)C(=O)C(C)S2 (centres undefined),x,-7,x,x,x,x
O=C(NCCc1cccc(C(F)(F)F)c1)C1CCC(=O)N(Cc2ccc(Cl)cc2)C1 (centres undefined),8,10,1,i,68*,-11
Cc1ccccc1NC(=O)CCS(=O)(=O)c1ccc(Br)s1,13,4,18,i,36,58*
Nc1nc(-c2ccc3c(c2)CCO3)cs1,-2,13,0,+,57,0
O=c1nc2s/c(=C\c3ccco3)c(=O)n2nc1Cc1ccc(F)cc1,70,-15,97,+,-25,84*
O=C(c1nc2ccccn2c1CNCCOc1cccnc1)N1CCOCC1,-5,2,1,i,46,3
CN(C)S(=O)(=O)c1cccc(-c2nn(-c3ccccc3)cc2/C=C(\C#N)c2nc3ccccc3[nH]2)c1,-2,-26,-1,i,-9,-7
Cc1csc(Nc2ccc(Cl)cc2)n1,-7,-4,0,i,44,-4
CCOc1ccc(OCC)c(NC(=O)C2CCN(S(=O)(=O)c3ccc4c(c3)CC(C)N4C(C)=O)CC2)c1 (centres undefined),-5,-5,-4,i,42,-5
COc1ccc(CSc2nnnn2-c2ccccc2)cc1,-5,-7,-4,i,9,-9
Cc1cc(C)c(NC(=O)C2CC(=O)N(C(C)C)C2)c(C)c1 (centres undefined),-20,0,-6,i,52,7
CCOC(=O)[C@H]1[C@H]2COc3ccc(OC)cc3[C@@H]2N2C(=O)CN(Cc3ccc(OC)cc3)C(=O)[C@@]12C,-6,-8,0,x,x,x
Cc1oc(C)c2c(=O)ccc3c(c12)OC(N)=C(C#N)C3c1ccc(F)cc1 (centres undefined),-1,-55,4,+,7,70*
CN1C(=O)SC(Nc2ccccc2C(=O)O)C1=O (centres undefined),-2,38*,2,i,30,3
Cc1ccc(NC(=O)C2C3CCCC2C3c2ccccc2)cc1C (centres undefined),-3,-5,1,+,31,u
CC(=O)N1c2ccccc2C2(O)N=C(C)SC12 (centres undefined),46*,18,-1,i,72*,-6
SMILES,APOBEC3G inh,MLLE-PAM2 inh,APOBEC3A inh,PABP FP inh,PHOSPHO1 block,eIF4H FP inh
O=C(CCN1C(=O)/C(=C\c2ccco2)SC1=S)Nc1ccc(C(=O)O)c(O)c1,63,-8,86,x,30,x
O=C(CN1C(=O)/C(=C\c2ccco2)SC1=S)Nc1ccc(O)cc1C(=O)O,78,-12,96,+,12,79*
C=CCn1c(COc2ccccc2F)nnc1SCC(=O)NC(=O)NCc1ccco1,17,-74,24,i,81*,76
Cc1cccn2c(=O)c3cc(S(=O)(=O)c4ccc(F)cc4)c(=N)n(Cc4ccco4)c3nc12,11,-9,4,+,-4,83*
Cc1ccccc1-n1c(=O)/c(=C\c2ccco2)s/c1=C(/C#N)C(=O)Nc1ccccc1,-5,-35,1,i,83*,52
O=C(Cc1ccccc1)N/N=C/c1cccc([N+](=O)[O-])c1,-3,5,0,i,7,6
O=C(O)CCNc1cc(N2CCN(C(=O)c3ccco3)CC2)c2noc3c2c1C(=O)c1ccccc1-3,87,-57,83,+,27,101*
Cc1sc2ncn(CC(=O)N3CCC(C(N)=O)CC3)c(=O)c2c1S(=O)(=O)N1CC(C)CC(C)C1 (centres undefined),-11,-16,-2,i,32,-3
CN(Cc1nc2ccccc2c(=O)[nH]1)C(=O)c1cccc(S(=O)(=O)N2CCc3ccccc32)c1,5,-1,4,x,x,x
CN(C)CCNc1oc(COc2ccc(Cl)cc2Cl)nc1C#N,-6,15,-3,+,-1,30
Cc1ncn(-c2ccc(C(=O)Oc3ccccc3)cn2)n1,-3,-7,1,i,28,9
O=C(Nc1nc(-c2cccs2)cs1)c1ccco1,-2,14,3,i,-43,0
O=C(c1cc(COc2ccc(F)cc2Cl)on1)N1CCCC(c2ccccc2)C1 (centres undefined),-5,-6,-2,i,43,2
Cc1ccc(/C=C2/SC(=O)NC2=S)o1,46,126,72,i,68*,u
COc1cccc(NC(=O)CSc2nnc(-c3cccc(OC(C)C)c3)n2N)c1,0,-92,0,i,88*,0
Oc1ccc(/C=N/NC(=S)Nc2cccnc2)cc1,-2,38*,-2,i,10,-5
Clc1ccc(-c2nc(/C=N/N3CCOCC3)c3ccccn23)cc1,-7,-5,-3,i,8,7
CCn1c(SCC(=O)c2ccc(O)c(O)c2)nnc1-c1ccc(C)cc1,-4,-1,2,i,81*,48
CC(C)NC(=O)CC1(C(=O)NCc2ccc(Cl)cc2)CCCC1,-6,1,-6,i,33,3
CCOc1ccc(N2C(=O)CC(Sc3nc4ccc(OCC)cc4s3)C2=O)cc1 (centres undefined),-1,5,-2,x,x,x
COc1ccc(NC(=O)CN(C)C(=O)c2cccc(S(=O)(=O)N3CCN(Cc4ccccc4)CC3)c2)cc1,-3,0,0,i,4,2
Cc1[nH]c2ccc(-c3n[nH]c(=S)n3C)cc2c1C,31,8,-7,i,98*,-10
COC(=O)CNC(=O)C(C)(C)Oc1ccc(Cl)cc1,1,0,2,i,11,-10
O=C(/C=C/c1ccco1)NC1=NCCS1,-1,35,0,+,-13,u
COc1ccccc1Nc1n[nH]c(=S)s1,57*,18,-1,i,52,-2
